Screening results (PubChem)
PKM2 act = increases activity of human pyruvate kinase M2; actives 0.34% (n = 260,000); Potency, µM (series often up to 57.5 µM), without a hit: top-dose activation, usual class: activators; purified PKM2, Kinase-Glo ATP luminescence, activation; response scale: 0% is enzyme alone, no compound; also: nearly all actives have a fitted effect of over 55% in size
Target sequence (P14618 whole entry, looked up): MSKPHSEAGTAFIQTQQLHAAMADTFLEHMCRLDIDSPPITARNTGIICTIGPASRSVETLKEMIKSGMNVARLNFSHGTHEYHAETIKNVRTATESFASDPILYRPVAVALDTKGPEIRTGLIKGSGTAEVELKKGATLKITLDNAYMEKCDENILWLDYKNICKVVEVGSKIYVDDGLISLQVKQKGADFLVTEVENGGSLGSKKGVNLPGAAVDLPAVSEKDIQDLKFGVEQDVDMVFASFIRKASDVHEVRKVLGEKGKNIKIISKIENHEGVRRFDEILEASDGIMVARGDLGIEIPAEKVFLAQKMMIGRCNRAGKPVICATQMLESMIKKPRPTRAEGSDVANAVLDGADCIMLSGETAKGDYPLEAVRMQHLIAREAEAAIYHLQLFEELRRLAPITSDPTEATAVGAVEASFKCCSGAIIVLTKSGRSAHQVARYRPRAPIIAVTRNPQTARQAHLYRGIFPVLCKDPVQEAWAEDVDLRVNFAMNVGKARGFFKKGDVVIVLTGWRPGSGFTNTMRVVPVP
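Purified hPK-M2 (>95% pure) converted ADP (0.1 mM final) to ATP with 0.5 mM PEP in 50 mM imidazole pH7.2, KCl, MgCl2, Tween 20, BSA; 1 h at room temperature. ATP detected by Kinase-Glo luminescence.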
APE1 inh = blocks human APE1 abasic DNA cleavage; Potency, µM (series often up to 65.8 µM), without a hit: at the top dose activity change, negative = inhibition, usual class: inhibitors; actives 0.35% (n = 350,000); recombinant APE1, TAMRA/BHQ-2 abasic DNA cleavage fluorescence; P27695;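 also: plate controls were vehicle for no effect and reference inhibitor for full effect; nearly all actives have a fitted effect of over 55% in size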
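0.75 nM APE1 + cpd, 15 min RT; start w/ 50 nM TAMRA/BHQ-2 THF-abasic dsDNA; kinetic fluor 525/598 nm ×3 reads @60 s; Δ(read3−read1); normalized to DMSO and NSC13755 control wells.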
JMJD2E inh = JMJD2E (human) inhibition; actives 1.6% (n = 230,000); B2RXH2; JMJD2E catalytic domain, FDH-coupled NADH fluorescence (FDH is formaldehyde dehydrogenase); Potency, µM (titrated, usually from 57.1 µM), without a hit: top-dose activity change, negative = inhibition, most hits filed as inhibitors; active = well fitted inhibition curve with a large enough effect, not every such curve was filed as active; inconclusive = small, poorly fitted or top-dose-only effect, or another doubt; inactive = no such curve, though single readings can be large or run the other way;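 also: 0% = wells with enzyme and -100% = buffer wells without enzyme; nearly all actives have a fitted effect of over 50% in size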
RECQ1 inh-1 = inhibitors of human RECQ1 DNA helicase | actives 0.54% (n = 240,000) | Potency, µM (highest dose often 57.3 µM), for the others: at the top dose activity, negative = inhibition, usual class: inhibitors | RECQ1 DNA unwinding, red fluorescence kinetic read | P46063;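 also: plate controls were vehicle for no effect and no enzyme for full effect; nearly all actives have a fitted effect of over 30% in size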
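RECQ1T1 50 nM; forked duplex (20 bp + 30-nt ss tails) 200 nM, ATP 2 mM final; pH 8.0, 2 mM MgCl2, 2.5 ug/ml poly(dI-dC); 15 min compound preincubation; discontinuous kinetic read over 2 h at RT.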
BLM inh = inhibitors of human Bloom syndrome helicase BLM | Potency, µM (series often up to 56.1 µM), without a hit: at the highest dose activity change, negative = inhibition, hits mostly inhibitors | P54132 | actives 0.2% (n = 350,000) | recombinant BLM DNA unwinding, fluorescence dequenching;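 also: plate controls were vehicle for no effect and no enzyme for full effect; nearly all actives have a fitted effect of over 35% in size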
RECQ1 conf = confirmation of human RECQ1 helicase inhibitors | Potency, µM (titrated, usually from 229 µM), inactives show at the top dose activity change, negative = inhibition, most hits filed as inhibitors | RECQ1 helicase DNA unwinding, fluorescence | AID 2708 | shares compounds with RECQ1 inh-1 | actives 28% (n = 610); also: nearly all actives have a fitted effect of over 45% in size
RECQ1 ADP FP = displaces ADP in a fluorescence polarization counter-screen for RECQ1 hits; shares compounds with RECQ1 inh-1; ADP fluorescence polarization displacement counterscreen; Potency, µM (top dose mostly 228 µM), inactives show top-dose activity change, negative = inhibition, usual class: inhibitors; actives 27% (n = 530); AID 2711; also: nearly all actives have a fitted effect of over 45% in size
RECQ1 inh-2 = blocks human RECQ1 DNA unwinding; actives 15% (n = 1,100); shares compounds with RECQ1 inh-1; recombinant RECQ1 DNA unwinding, red fluorescence; AID 504841; Potency, µM (doses to about 119 µM), without a hit: at the highest dose activity, negative = inhibition, usual class: inhibitors; also: nearly all actives have a fitted effect of over 50% in size
* hit, by the source's call; i = inactive; ? = inconclusive; nt = no result shown; [ ] = remark or other dose. Many of the other results were omitted from the sample, so hits are more common in it than they were. Unless noted, calls follow the shape of the dose curve; as a rule, active = well fitted curve in the direction sought with a large enough effect; inconclusive = small, poorly fitted or top-dose-only effect, or another doubt; inactive = no such curve, though single readings can be large; an effect the other way counts as inactive or inconclusive. Unless noted, % is scaled to controls: 0 for no effect and ±100 for the full control effect; potency is read from the fitted curve at half-maximal effect.

SMILES | PKM2 act | APE1 inh | JMJD2E inh | RECQ1 inh-1 | BLM inh | RECQ1 conf | RECQ1 inh-2 | others
C=N[C@@H](C(=O)N[C@@H]1C(=O)N2[C@@H]1SC(C)(C)[C@@H]2C(=O)O)c1ccccc1 | nt | -0.7% | nt | nt | nt | nt | nt
COc1ccc(-n2c(O)c(/C=N/NS(=O)(=O)c3ccc(C)cc3)c3ccccc3c2=O)cc1OC | -2.5% | 2.7% | ? | 10µM* | -4.0% | nt | ?
Nc1cc(=O)[nH]c(SCC(=O)N2N=C(c3ccc(Cl)cc3)CC2c2ccco2)n1 (stereo not drawn) | 3.2% | 1.9% | 4.5% | ? | -2.6% | nt | -49.3%
CC(C)=CCC/C(C)=C\COc1c2ccoc2cc2oc(=O)ccc12 | nt | 11.3% | ? | i | -9.2% | nt | nt
Cn1cnnc1Sc1ccc(/C=C(\CCC(=O)O)c2nc3ccccc3s2)cc1[N+](=O)[O-] | 14.7% | 18.9% | -21.6% | 14.3% | -4.7% | 10.6% | nt | RECQ1 ADP FP=0.7%
O=C(CCc1ccccc1)NCC(=O)N/N=C/c1ccc2c(c1)OCO2 | -1.3% | -1.7% | -10.0% | 5.0% | -0.2% | nt | nt
CCOC(=O)c1cnc2ccccc2c1Nc1cccc(OC)c1 | nt | nt | nt | nt | -8.4% | nt | nt
CC(=O)Oc1ccc2c(=O)c(Oc3ccccc3)coc2c1OC(C)=O | -6.3% | 2.24µM* | 3.55µM* | 3.55µM* | -9.0% | nt | 25.1µM*
Cc1cc(/C=C/c2ccc3cc(N(C)C)ccc3[n+]2C)c(C)n1-c1ccccc1 | nt | ? | ? | 25.1µM* | -23.2% | 271.1% | nt | RECQ1 ADP FP=39.8µM*
OC[C@@H]1OC(O)[C@@H](O)[C@H](O)[C@@H]1O (stereo partly drawn) | nt | -6.5% | nt | -5.6% | -4.7% | nt | nt
O=C1/C(=C/c2ccc(O)c(O)c2)Oc2ccccc21 | nt | ? | nt | ? | -28.4% | nt | 44.7µM*
Cc1ccc(C)n1-c1sccc1C(=O)O | 1.1% | 7.94µM* | 3.9% | 20µM* | -17.0% | -75.8%[114 µM] | nt
Cc1ccc(F)c(C2C3C=CCC(C)C3C(=O)N2Cc2ccccc2)c1 (stereo not drawn) | nt | -4.5% | nt | i | -7.0% | nt | nt
CCN(c1ccc(C)c(C)c1)S(=O)(=O)c1ccc2c(c1)CCN2C(=O)CCC(=O)O | 4.8% | -0.5% | -5.5% | -19.6% | -2.1% | 14.8% | nt | RECQ1 ADP FP=-10.8%
N=C1/C(=C/c2coc3ccccc3c2=O)C(=O)N=C2SC(c3ccco3)=NN12 | 12.6% | 10.9% | ? | 28.2µM* | ? | nt | 50.1µM*
CSCC[C@H](N)C(=O)N[C@@H](CO)C(=O)N[C@@H](CCCN=C(N)N)C(=O)N1CCC[C@H]1C(=O)N[C@@H](C)C(=O)N[C@@H](CS)C(=O)N1CCC[C@H]1C(=O)N[C@@H](CC(N)=O)C(=O)N[C@@H](CC(=O)O)C(=O)N[C@@H](CCCCN)C(=O)N[C@@H](Cc1ccc(O)cc1)C(=O)N[C@@H](CCC(=O)O)C(=O)O | nt | -4.6% | nt | -3.2% | -2.2% | nt | nt
CCOC(=O)OCC1OC(C#Cc2ccccc2)C=CC1OC(=O)OCC (stereo not drawn) | nt | 3.4%[12.4 µM] | nt | 11.3%[11.5 µM] | -2.0%[12.4 µM] | nt | nt
COC(=O)CC#N | nt | -4.0% | nt | 3.4% | nt | nt | nt
Cc1ccc(N2NC(=O)/C(=C/c3ccc(-c4ccc(Cl)c(C(=O)O)c4)o3)C2=O)cc1C | 0.1% | -10.4% | -3.8% | i | -4.2% | nt | nt
COc1ccc(OC)c(-n2c(N)c(C(=O)NCC3CCCO3)c3nc4ccccc4nc32)c1 (stereo not drawn) | 6.8% | -5.5% | ? | -1.0% | -5.1% | nt | nt
NC(=O)CSc1nc2scc(-c3ccco3)c2c(=O)n1-c1ccccc1 | ? | 10.9% | ? | 28.2µM* | ? | ? | ? | RECQ1 ADP FP=-5.1%[91.9 µM]
